Bioassay records from PubChem.
Autofluor counter – flagged as autofluorescent in microsphere protease counterscreen. compound autofluorescence counterscreen, microsphere flow cytometry; active compounds read high. fluorescence intensity (concentration not given with the values). 360,000 tested, 3.1% active; in the data active = fluorescence intensity above about 16000; inconclusive = no clear call, values can overlap the other calls
BoNT-A LC inh2 – BoNT/A light chain protease inhibitors, primary screen, biochemical, flow cytometry, MLPCN library; multiplex microsphere protease substrate cleavage; inhibition, % at 10 µM; 360,000 tested, 0.17% active; note: plate controls were buffer without enzyme for full effect and enzyme alone for no effect
BJeLR viability – MLPCN primary cell-based screen for lethality selective to Ras in HRASV12 cells; BJeLR (HRASV12) viability, CellTiter-Glo ATP luminescence, 48 h; inhibition, % (test concentration not listed); 300,000 tested, 0.17% active; AID 1554, 2009; in the data active = inhibition above about 50%; inconclusive = no clear call, values can overlap the other calls
Vc quorum ag – inducers of Vibrio cholerae quorum light production without autoinducers, primary screen, BH1578 luxS cqsA deficient, single point; V. cholerae BH1578 lux reporter, luminescence, 6 h; 350,000 tested, 0.16% active; activation, % at 18.7 µM; in the data active = activation mostly above about 9.7%, no sharp cut-off; inconclusive = no clear call, values can overlap the other calls; inactive = mostly below about 3.7%
Anthrax LF prot – Bacillus anthracis LF protease inhibitors, primary screen, biochemical, multiplex microsphere, MLPCN library; Lethal factor (Bacillus anthracis), P15917; multiplex microsphere protease cleavage assay; inhibition, % at 10 µM; 360,000 tested, 0.12% active; note: plate controls were buffer without enzyme for full effect and enzyme alone for no effect
BoNT F protease – BoNT/F light chain protease inhibitors, primary screen, biochemical, flow cytometry, MLPCN library; Multiplex microsphere protease cleavage assay; Botulinum neurotoxin type F light chain protease (Clostridium botulinum); inhibition, % at 10 µM; 360,000 tested, 0.22% active; in the data active = inhibition above about 35%, passing the limit was not always enough; inconclusive = no clear call, values can overlap the other calls; note: plate controls were buffer without enzyme for full effect and enzyme alone for no effect
Active calls of the source: *. This is a sample that favours compounds with a hit; in the whole collection about 3.7% have one here. Cut-off read from the data, not from the text of the source, unless noted: active = inhibition above about 30%; inconclusive = no clear call, values can overlap the other calls; inactive = below that.

Results for COc1ccc(CC(=O)n2nc(-c3ccccc3)nc2NCc2ccco2)cc1 ?
Autofluor counter: 5883; BoNT-A LC inh2: 0; BJeLR viability: 6; Vc quorum ag: inactive; Anthrax LF prot: -5; BoNT F protease: 0

Results for CCOc1ccc2nc3ccc4[nH]onc4c3c2c1 ?
Autofluor counter: 5438; BoNT-A LC inh2: inconclusive; BJeLR viability: 9; Vc quorum ag: inactive; Anthrax LF prot: 12; BoNT F protease: 50*

What do the screens show for `CC(=O)Nc1ccc(S(=O)(=O)NCCSCc2c(Cl)cccc2Cl)cc1`?
Autofluor counter: 21984*; BoNT-A LC inh2: -4; BJeLR viability: 5; Vc quorum ag: inactive; Anthrax LF prot: -2; BoNT F protease: -7

Results for Cc1cc(/C=C(\C#N)C(=O)NCCc2c[nH]c3ccccc23)c(C)n1C ?
Autofluor counter: 2022; BoNT-A LC inh2: -1; Vc quorum ag: inactive; Anthrax LF prot: -2; BoNT F protease: 6

What do the screens show for `CC1(C(=O)NS(=O)(=O)c2ccc(Cl)cc2)CCN1C(=O)CCC1CCCC1` (stereo not given)?
Autofluor counter: 3603; BoNT-A LC inh2: 0; Vc quorum ag: 0; Anthrax LF prot: -3; BoNT F protease: -1

Results for Cc1ccc(-c2nc(=S)c3c(n2Cc2ccco2)CCCC3)cc1 ?
Autofluor counter: 3147; BoNT-A LC inh2: 0; Vc quorum ag: -2; Anthrax LF prot: -4; BoNT F protease: -1

What do the screens show for `COc1ccc(C(C)=O)cc1COc1ccc(F)cc1`?
Autofluor counter: 4939; BoNT-A LC inh2: -1; BJeLR viability: 0; Vc quorum ag: 0; Anthrax LF prot: 1; BoNT F protease: -3

Results for Cn1c(CN2CCCCC2)nc2cc(NC(=O)c3ccc(Cl)cc3)ccc21 ?
Autofluor counter: 20694*; BoNT-A LC inh2: 5; BJeLR viability: 14; Vc quorum ag: -2; Anthrax LF prot: 2; BoNT F protease: 5

How did Cc1csc2nc(O)c(C(=O)NC3CCCCCC3)c(=O)n12 do in these assays?
Autofluor counter: 18119*; BoNT-A LC inh2: -49; BJeLR viability: 6; Vc quorum ag: inactive; Anthrax LF prot: -16; BoNT F protease: -81

How did CCc1nc2ccc(C(=O)N(C)CCCN(C)C)cn2c1N(C=O)CCC(C)C do in these assays?
Autofluor counter: 3475; BoNT-A LC inh2: 0; Vc quorum ag: 0; Anthrax LF prot: -6; BoNT F protease: 1

Results for Cc1c([C@@H]2C[C@H]3CN(Cc4cccc(Cl)c4)C(=O)[C@]34CCCN24)cnn1C ?
Autofluor counter: 8790; BoNT-A LC inh2: -1; BJeLR viability: 1; Vc quorum ag: -1; Anthrax LF prot: -1; BoNT F protease: -1

What do the screens show for `Cn1c(=O)n(C)c2cc(S(=O)(=O)N3CCOCC3)ccc21`?
Autofluor counter: 20981*; BoNT-A LC inh2: inconclusive; BJeLR viability: -4; Vc quorum ag: -2; Anthrax LF prot: 0; BoNT F protease: -1

What do the screens show for `Cc1nc(SCc2c(F)cccc2Cl)n[nH]1`?
Autofluor counter: 19718*; BoNT-A LC inh2: 6; BJeLR viability: 6; Vc quorum ag: -2; Anthrax LF prot: -3; BoNT F protease: 8

How did CCC(C)C(=O)OCC1(c2ccc(C)cc2OC(=O)C(C)C)CO1 (stereo not given) do in these assays?
Autofluor counter: 5747; BoNT-A LC inh2: 0; BJeLR viability: 53*; Vc quorum ag: -1; Anthrax LF prot: -1; BoNT F protease: -6

Results for CCCn1cnnc1CNC(=O)[C@H]1O[C@@H](n2ccc(=O)[nH]c2=O)[C@H](O)[C@@H]1O ?
Autofluor counter: 6287; BoNT-A LC inh2: 0; Anthrax LF prot: -5; BoNT F protease: -2

What do the screens show for `COc1ccc(-n2c(-c3ccc(C)cc3)nc3ccccc3c2=O)cc1`?
Autofluor counter: 5961; BoNT-A LC inh2: 0; BJeLR viability: 3; Vc quorum ag: -1; Anthrax LF prot: 3; BoNT F protease: -7
